HP1b chromo inh – HP1-beta chromodomain-methylated histone interaction inhibition | P83916 | Potency, µM (top dose mostly 114 µM), without a hit: top-dose activity change, negative = inhibition, actives largely listed as inhibitors | AID 540317 | actives 0.56% (n = 390,000) | AlphaScreen HP1-beta / biotin-H3K9me3 peptide binding; further: potency means the concentration at half of the fitted maximal effect; nearly all actives have a fitted effect of over 70% in size
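AlphaScreen: HP1-beta (50 nM) preformed 30 min with biotin-H3(1-18)K9me3 peptide (50 nM) in PBS pH 7.4, 0.01% Tween-20. Compound added for 30 min at RT, then streptavidin donor/nickel chelate acceptor beads (10 ug/mL) for 30 min.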
G9a block – G9a (human) methyltransferase inhibition; G9a H3K9 monomethylation, AlphaScreen, 2 h; Potency, µM (doses to about 102 µM), without a hit: at the highest dose activity, negative = inhibition, actives largely listed as inhibitors; actives 8.8% (n = 350,000); further: potency means the concentration at half of the fitted maximal effect; on the % scale 0 is the no-effect control and ±100 the full control effect; nearly all actives have a fitted effect of over 75% in size
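Quantitative HTS format: methyltransferase activity on a biotin-tagged H3K9 peptide is measured by AlphaScreen, using a rabbit anti-monomethyl-H3K9 antibody with streptavidin donor and anti-IgG acceptor beads. Final levels are 20 nM enzyme, 500 nM peptide, 20 uM SAM; 2 h RT.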
BAZ2B inh – blocks human BAZ2B; actives 4.4% (n = 360,000); Q9UIF8; Potency, µM (top dose mostly 114 µM), for the others: at the highest dose activity change, negative = inhibition, most hits filed as inhibitors; AID 504333; AlphaScreen BAZ2B-H3K14Ac peptide displacement; further: potency means the concentration at half of the fitted maximal effect; on the % scale 0 is the no-effect control and ±100 the full control effect; nearly all actives have a fitted effect of over 60% in size
Target sequence (Q9UIF8 whole entry, looked up): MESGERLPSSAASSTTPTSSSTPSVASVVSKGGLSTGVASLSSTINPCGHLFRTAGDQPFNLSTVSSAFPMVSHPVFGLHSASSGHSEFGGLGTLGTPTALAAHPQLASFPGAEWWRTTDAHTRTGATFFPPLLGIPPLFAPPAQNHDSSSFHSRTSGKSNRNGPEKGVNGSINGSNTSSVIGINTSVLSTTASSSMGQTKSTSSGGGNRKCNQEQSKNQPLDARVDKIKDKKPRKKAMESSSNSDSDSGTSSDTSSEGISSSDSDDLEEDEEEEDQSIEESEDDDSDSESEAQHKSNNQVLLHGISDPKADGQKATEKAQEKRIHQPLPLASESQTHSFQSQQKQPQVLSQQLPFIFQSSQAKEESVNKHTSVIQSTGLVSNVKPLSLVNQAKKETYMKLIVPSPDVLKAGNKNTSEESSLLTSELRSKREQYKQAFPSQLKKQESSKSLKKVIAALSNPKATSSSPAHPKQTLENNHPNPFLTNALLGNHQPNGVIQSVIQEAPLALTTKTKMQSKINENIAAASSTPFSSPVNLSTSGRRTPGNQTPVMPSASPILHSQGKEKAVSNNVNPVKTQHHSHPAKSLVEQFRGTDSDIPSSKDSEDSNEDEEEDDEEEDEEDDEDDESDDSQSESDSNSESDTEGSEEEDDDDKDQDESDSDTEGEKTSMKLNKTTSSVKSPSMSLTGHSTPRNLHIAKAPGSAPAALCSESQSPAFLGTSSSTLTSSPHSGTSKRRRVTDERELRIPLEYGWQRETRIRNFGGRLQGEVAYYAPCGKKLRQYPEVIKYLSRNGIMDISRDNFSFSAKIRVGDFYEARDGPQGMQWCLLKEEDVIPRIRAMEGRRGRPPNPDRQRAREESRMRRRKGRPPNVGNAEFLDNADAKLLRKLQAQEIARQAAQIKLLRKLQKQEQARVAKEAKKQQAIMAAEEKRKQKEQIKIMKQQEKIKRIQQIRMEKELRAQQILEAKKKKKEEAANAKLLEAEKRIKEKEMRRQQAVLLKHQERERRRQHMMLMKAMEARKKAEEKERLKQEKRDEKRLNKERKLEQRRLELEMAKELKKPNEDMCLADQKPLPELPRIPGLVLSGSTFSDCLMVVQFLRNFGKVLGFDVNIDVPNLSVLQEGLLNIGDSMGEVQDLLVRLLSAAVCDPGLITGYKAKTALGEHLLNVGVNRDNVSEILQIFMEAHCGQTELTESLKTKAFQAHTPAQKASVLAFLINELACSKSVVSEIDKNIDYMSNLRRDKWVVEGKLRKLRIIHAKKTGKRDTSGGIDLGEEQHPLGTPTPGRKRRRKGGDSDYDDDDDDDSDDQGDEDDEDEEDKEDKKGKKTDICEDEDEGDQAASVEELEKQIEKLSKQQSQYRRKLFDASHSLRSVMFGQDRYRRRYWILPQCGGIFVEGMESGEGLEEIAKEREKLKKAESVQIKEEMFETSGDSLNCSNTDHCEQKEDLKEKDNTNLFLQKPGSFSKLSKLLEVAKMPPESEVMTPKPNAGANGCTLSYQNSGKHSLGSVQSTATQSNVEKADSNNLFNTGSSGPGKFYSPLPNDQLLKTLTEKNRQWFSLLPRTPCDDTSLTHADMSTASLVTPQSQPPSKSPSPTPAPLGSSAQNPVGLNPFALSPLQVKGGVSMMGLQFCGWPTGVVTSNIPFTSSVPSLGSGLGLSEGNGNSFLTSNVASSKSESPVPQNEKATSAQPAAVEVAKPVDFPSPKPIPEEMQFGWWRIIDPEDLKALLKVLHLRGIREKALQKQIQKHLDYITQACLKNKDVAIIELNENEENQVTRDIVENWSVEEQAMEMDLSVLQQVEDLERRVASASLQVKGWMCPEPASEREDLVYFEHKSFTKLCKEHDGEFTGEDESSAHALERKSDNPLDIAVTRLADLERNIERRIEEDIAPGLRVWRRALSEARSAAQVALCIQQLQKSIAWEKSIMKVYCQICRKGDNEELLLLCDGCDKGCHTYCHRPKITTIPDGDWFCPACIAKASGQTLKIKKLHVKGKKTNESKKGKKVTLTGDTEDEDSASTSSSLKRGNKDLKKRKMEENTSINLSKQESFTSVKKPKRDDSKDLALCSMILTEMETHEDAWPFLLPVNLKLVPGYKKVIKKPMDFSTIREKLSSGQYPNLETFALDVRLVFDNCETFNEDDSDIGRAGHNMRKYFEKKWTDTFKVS
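AlphaScreen displacement of biotin-H3(5-23)K14Ac peptide (50 nM final) from BAZ2B (50 nM final) in PBS pH 7.4, 0.01% Tween-20; complex preformed 30 min RT, then compounds (top 110 uM) 30 min RT, beads 20 min dark.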
CtBP-E1A blk – inhibitors of CtBP/E1A interaction | AlphaScreen GST-E1A/His-CtBP binding, 1536-well; hits give low values | activity change, % (concentration not given with the values) | actives 0.49% (n = 340,000) | AID 651724; in the data active means activity change below about -65%; inconclusive means mostly about -30% to -63%; further: on the % scale 0 is the no-effect control and ±100 the full control effect
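Protein mix (5X: 125 nM each GST-E1A, His-CtBP) was incubated with pinned compound 2 h at 37 deg C in dark, in 50 mM Tris pH 8.0 buffer with 300 mM NaCl. Glutathione donor and nickel acceptor beads followed; AlphaScreen signal read after 1 h.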
Six1-Eya2 blk – Six1/Eya2 interaction inhibition | Q15475+O00167 | AlphaScreen GST-Six1/His-Eya2 binding, biochemical; hits give low values | activity change, % (concentration not given with the values) | actives 0.56% (n = 360,000); in the data active means activity change below about -65%; inconclusive means mostly about -30% to -63%; further: on the % scale 0 is the no-effect control and ±100 the full control effect
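AlphaScreen luminescence read after one hour at 37 °C in darkness. Pin-transferred compounds met GST-Six1 and His-Eya2 protein (5X stock 250 nM/500 nM) plus glutathione donor and Ni-chelate acceptor beads (5X, 50 ug/mL).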
JMJD2A Tudor – inhibitors of human JMJD2A Tudor domain | Potency, µM (highest dose often 114 µM), without a hit: at the highest dose activity change, negative = inhibition, actives largely listed as inhibitors | O75164 | AID 504339 | AlphaScreen JMJD2A-Tudor / H3K4me3 peptide binding | actives 4.4% (n = 390,000); further: potency means the concentration at half of the fitted maximal effect; on the % scale 0 is the no-effect control and ±100 the full control effect; nearly all actives have a fitted effect of over 50% in size
Active calls of the source: *; ? = inconclusive; . = no result shown; [ ] = dose if it differs, or a comment. Sampled rows, rich in hits. Any-hit rate of the full collection: about 10%. Unless noted, the call rests on the fitted dose curve; in most records, active means well fitted inhibition curve with a large enough effect; inconclusive means small, poorly fitted or top-dose-only effect; inactive means no such curve, though single readings can be large or run the other way.

SMILES | HP1b chromo inh | G9a block | BAZ2B inh | CtBP-E1A blk | Six1-Eya2 blk | JMJD2A Tudor
COc1cc(CNc2ccc(N3CCOCC3)cc2)cc(Br)c1OC | ? | 18µM* | 40µM* | . | ? | 40µM*
CC(NC(=O)c1ccc(N(C)C)c([N+](=O)[O-])c1)c1ccc(-n2ccnc2)cc1 (stereo not given) | -7% | 79µM* | ? | -5 | -1 | ?
CNCCCOc1ccc2c(c1)CCC2 | -37% | 50µM* | 50µM* | 1 | 4 | 22µM*
COc1ccc(N2CCN(C(=S)NC(=O)c3cccs3)CC2)c([N+](=O)[O-])c1 | ? | 32µM* | ? | -15 | -12 | 50µM*
CCN(CC)S(=O)(=O)c1cc(NC(=O)c2ccc3c(c2)NC(=O)C(C)S3)ccc1C (stereo not given) | ? | 1µM* | -2% | 0 | -6 | -30%
CCOc1ccccc1NC(=O)n1ncc2cc(Cl)ccc21 | 22% | -25%[59 µM] | -9% | . | . | -13%
Cc1ccc(CNC(=O)c2ccc(CSCc3ccc(C)cc3)o2)cc1 | 33% | 10%[59 µM] | 29% | . | . | 32µM*
O=C(O)c1cccc(N/N=C/c2ccc(OC(F)(F)F)cc2)c1 | 4% | 14µM* | ? | -1 | -5 | ?
Cc1oc2ccc(O)cc2c1C(=O)c1ccc([N+](=O)[O-])cc1 | -26% | ? | ? | -25 | -14 | ?
C/C(=C\C(=S)Nc1ccccc1)Nc1ccc2ccccc2c1 | ? | -49%[59 µM] | 25µM* | 6 | -11 | 79µM*
COc1ccc(OCc2n[nH]c(=S)n2-c2ccc(C)cc2)cc1 | 7% | ? | -32% | . | -6 | ?
c1ccc(CCNc2c3c(nc4ncnn24)CCC3)cc1 | 21% | -2% | 28% | -6 | -2 | -16%
CN1C(=O)/C(=C/c2cn(CC(=O)N3CCCCC3)c3ccccc23)c2ccccc21 | . | 11µM* | ? | . | . | .
Cc1nnc(N2CCC(C(=O)NCCC(C)C)CC2)c2nn(-c3ccc(Cl)cc3)c(C)c12 | 30% | 9%[59 µM] | 1% | . | . | 6%
CCN(CC)c1ccc(NS(=O)(=O)c2ccc(OC)cc2)cc1 | 25% | 16µM* | 40µM* | 1 | -4 | -3%
Cc1ncc(CO)c2c1Oc1nc(-c3ccccc3)nc(SCC(=O)N3CCCCC3)c1C2 | -4% | 40µM* | -23% | -14 | -10 | ?
CCOC(=O)c1c(N)sc(C(O)(C(F)(F)F)C(F)(F)F)c1-c1ccc(OC)cc1OC | 26% | 79µM* | ? | 10 | 0 | -23%
Cn1c(=O)c2c(nc(NN=C3CCCC3)n2C)n(C)c1=O | 0% | 40µM* | ? | . | -3 | -27%
COc1ccc(C(=O)NCc2nnc(SCC(=O)Nc3ccccc3)n2-c2ccc(F)cc2)cc1 | 20% | 9%[59 µM] | -16% | . | . | -15%
CCOc1ccccc1C(=O)NCC(c1cccs1)S(=O)(=O)c1ccc(F)c(C)c1 (stereo not given) | 6% | 20%[59 µM] | -1% | . | . | -26%
CCCN(C(=O)CCCSc1nc2ccccc2[nH]1)c1c(N)n(Cc2ccccc2)c(=O)[nH]c1=O | 16% | -26% | -1% | -4 | 17 | -6%
O=C(CNC(=O)c1ccc(F)cc1)OCc1cc(=O)n2nc(C3CC3)sc2n1 | -5% | 1%[59 µM] | -3% | . | . | ?
O=C(c1ccc2c3c(cccc13)CC2)C1CCCN(Cc2ccc(OCCO)cc2)C1 (stereo not given) | -15% | . | ? | . | ? | -54%
Cc1ccc2c(c1)c1c(c(=O)n(-c3cccc(Cl)c3)c(=O)n1CC(=O)NCC1CCCO1)n2C (stereo not given) | 58% | ? | -1% | . | . | -11%
Cc1ccc(NC(=O)C2CCN(C(=O)[C@@H]3Cc4ccccc4CN3)CC2)c(C)c1 | 35% | 45µM* | -12% | 7 | 2 | -32%
SMILES | HP1b chromo inh | G9a block | BAZ2B inh | CtBP-E1A blk | Six1-Eya2 blk | JMJD2A Tudor
COc1cccc(CN2CCNC(=O)C2CC(=O)NC2CCOCC2)c1OC (stereo not given) | 38% | 45µM* | 19% | . | 7 | -2%
O=C1C2CC=C(Cl)CC2C(=O)N1CC1Cc2ccccc2CO1 (stereo not given) | 30% | 50µM* | -35% | 1 | -6 | -10%
O=c1[nH]c2ccc(NCc3ccc(-c4ccc(F)cc4)o3)cc2[nH]1 | 65% | -23%[59 µM] | -31% | . | . | -15%
COc1cccc(C(=O)N2CCN(C(=O)c3cccc(F)c3)CC2)c1 | 41% | -4%[59 µM] | -11% | 10 | 3 | -5%
Cc1csc(NC(=O)CSc2ccc(-c3ccccn3)nn2)n1 | 13% | 3% | 7.1µM* | . | -86* | 22µM*
O=[N+]([O-])c1ccc2c(c1)nc1n2CCN(c2ccccc2)C1 | 52% | 13µM* | ? | 0 | -17 | -26%
Brc1ccccc1/C=N/N1CCCCC1 | -29% | -5%[2.33 µM] | ? | -1 | -15 | ?
CC1N(C)c2cc(NC(=O)c3ccco3)ccc2C1(C)C (stereo not given) | -11% | ? | 50µM* | -13 | -29 | ?
CN(Cc1ccccc1)C(=O)c1ccc2c(c1)N(Cc1ccccc1F)C(=O)c1ccccc1S2(=O)=O | 19% | -40%[59 µM] | -12% | . | . | -16%
CCOCC(=O)Nc1nnc(C2CCCCC2)s1 | -27% | ? | 7% | -3 | 0 | -15%
O=C(/C=C/c1ccco1)NC(=S)Nc1ccc(Cl)cn1 | 8% | 40µM* | ? | -5 | -4 | -30%
CC(Sc1nc2ccccc2s1)C(=O)Nc1ccc2c(c1)OCO2 (stereo not given) | 35% | 1.8µM* | -10% | 2 | -21 | 8%
COc1ccc2nc(N3CCN(C(=O)CS(=O)(=O)c4ccc(C)cc4)CC3)sc2c1 | 3% | -6%[59 µM] | -14% | . | . | -17%
CCN(C(=O)c1cc2c(Cl)nc3ccc(C)cc3c2s1)c1cc(OC)ccc1OC | 38% | 3%[59 µM] | -21% | . | . | -10%
Cc1ccc2[nH]c3nc(NN)nnc3c2c1 | 38% | . | 3.5µM* | ? | ? | 50µM*
COc1ccc(CCn2c3c(c(=O)[nH]c2=S)CN(C)CN3)cc1OC | 20% | . | . | . | . | -17%
COc1ccc(C(=O)CN2CCN(CCN3C(=O)c4cccc5cccc(c45)C3=O)CC2)cc1 | -9% | . | . | -10 | -12 | -18%[11.4 µM]
Clc1ccc(C2=Nn3c(Cn4nnc5ccccc54)nnc3SC2)cc1 | ? | . | ? | -4 | -4 | 79µM*
CCOC(=O)C1CCCN(C(=O)COC(=O)c2ccc(C#N)cc2)C1 (stereo not given) | 22% | ? | -9% | -1 | -3 | 8%
CCOc1ccc(CCNC(=O)c2c(C)oc3ncn(CC(C)C)c(=O)c23)cc1 | 40% | -21%[59 µM] | 8%[57.1 µM] | . | . | -9%
CCN(C(=O)COC(=O)c1cc(-c2cccs2)nc2ccccc12)C1CCS(=O)(=O)C1 (stereo not given) | 47% | 25% | 4% | -8 | 1 | 6%
CN(CC(=O)NCc1ccccc1Cl)S(=O)(=O)c1ccc2c(c1)c(=O)n(C)c(=O)n2C | 10% | 1%[59 µM] | -6% | . | . | -16%

Screening data deposited in PubChem by National Center for Advancing Translational Sciences (NCATS).
